Screening results from PubChem BioAssay.
RAM inhibit: inhibitors of the yeast RAM network, primary screen, dse1pr::URA3 reporter, 5-FOA selection | S. cerevisiae dse1pr::URA3 reporter, 5-FOA growth OD615, 2 d; analog-sensitive cbk1-as2 kinase mutant strain | 190,000 compounds, 1.8% hits | inhibition, % at 50 µM;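 active = inhibition above a set limit, 3 SD over mean compound inhibition, cut at about 8.4% in these data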;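 also: inhibition rescues growth on 5-FOA so higher OD means more RAM inhibition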
PG9 binder: binders of HIV-1 gp120 antibody PG9, primary screen, biochemical, TR-FRET | 360,000 compounds, 0.43% hits | TR-FRET gp120-PG9 antibody binding | inhibition, % at 6.7 µM | HIV-1 gp120 / PG9 antibody interaction; in the data active = inhibition above about 8.5%
NR1D1 modulator: modulators of Rev-erb alpha DNA binding, primary screen, biochemical, FITC-DNA, fluorescence polarization, uHTS | activity, % at 10 µM | Rev-erbα–FITC-DNA binding, 90 min | Nuclear receptor subfamily 1 group D member 1 (Homo sapiens), P20393 | 370,000 compounds, 0.79% hits;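 active = activity above about 14%, limit read from the data; passing the limit was not always enough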
EP2 antag: human EP2 receptor antagonists, primary screen, TR-FRET cAMP, C6 glioma cells; 260,000 compounds, 0.52% hits; Prostaglandin E2 receptor EP2 subtype (Homo sapiens), P43116; inhibition, % at 25 µM; AID 1422, 2008; C6 glioma cells expressing human EP2; cells stimulated with saturating PGE2;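 active = percent inhibition above 40 after rounding to a whole number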;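 also: rat C6 glioma host cells with rolipram phosphodiesterase inhibitor present; the protocol text gives 20 µM as final concentration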
Target sequence (P43116 whole entry, looked up): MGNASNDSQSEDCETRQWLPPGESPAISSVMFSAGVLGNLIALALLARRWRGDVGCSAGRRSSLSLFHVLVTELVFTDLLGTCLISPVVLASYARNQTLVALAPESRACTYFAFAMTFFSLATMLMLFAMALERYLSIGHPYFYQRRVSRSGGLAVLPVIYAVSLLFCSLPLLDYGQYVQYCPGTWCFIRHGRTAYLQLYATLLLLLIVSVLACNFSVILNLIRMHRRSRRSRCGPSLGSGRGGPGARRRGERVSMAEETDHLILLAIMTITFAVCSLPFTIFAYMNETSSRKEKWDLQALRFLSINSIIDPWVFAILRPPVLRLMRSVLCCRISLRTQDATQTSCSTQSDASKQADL
EP2 modulator: EP2 receptor modulators, cAMP readout, primary screen, cell-based, HTRF cAMP, PGE2 stimulation | Prostaglandin E2 receptor EP2 subtype (Homo sapiens), P43116 | EP2-expressing cells, cAMP HTRF FRET, PGE2 co-stimulation | induction, % at 25 µM | 260,000 compounds, 0.83% hits;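 active = compounds whose cAMP rise, as percent of the full-agonist control response, exceeds 60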;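 also: rat C6 glioma line stably carrying human EP2 under a CMV promoter; the protocol text gives 20 µM as final concentration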
SKN-1 inh: suppressors of acrylamide-induced Pgst-4::GFP reporter in worms, primary screen, SKN-1 inhibitor project, whole organism, uHTS, GFP/RFP fluorescence ratio, strain VP596 | inhibition, % at 21.8 µM | 360,000 compounds, 0.49% hits | C. elegans VP596 Pgst-4::GFP/RFP ratio, 24 h;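 active = interference check ratio from 0.5 to 1.5 plus GFP to RFP signal ratio inhibition reaching or exceeding a fixed threshold, cut at about 30% in these data, passing the limit was not always enough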
Hits are given with their value; - = inactive; . = no result given; ! = a repeat was not active. Rows were chosen to be rich in hits. Some 2.9% of all compounds tested hit in one or more screens of this group.

SMILES	RAM inhibit	PG9 binder	NR1D1 modulator	EP2 antag	EP2 modulator	SKN-1 inh
OC(CN1CCC2(CC1)CC(O)c1cc(F)ccc1O2)c1ccc2c(c1)CCCC2 (configuration not stated)	.	.	.	-	-	.
Nc1ccc2c(Cl)cc(Cl)cc2c1	.	-	-	.	.	63
CC(C(=O)Nc1ccc(N2CCOCC2)cc1)N1C(=O)c2ccccc2C1=O (configuration not stated)	-	-	-	-	-	-
O=C(CSc1nc2cc(Cl)ccc2s1)NCc1ccc2c(c1)OCO2	10	-	-	-	-	-
CC(=O)C1=C(C)OC(N)=C(C#N)C1c1ccco1 (configuration not stated)	-	-	-	-	-	37
C(CCc1nnc2c(n1)CCCC2)Cc1nnc2c(n1)CCCC2	.	.	.	45	-	.
O=C(CSc1nc2ccccc2nc1N1CCCC1)N1CCN(C(c2ccccc2)c2ccccc2)CC1	.	.	-	.	.	.
CC(=O)OCCNc1cc(SCc2ccco2)c2nonc2c1[N+](=O)[O-]	9.5	.	.	-	-	-
CC(=O)[C@]1(O)CC[C@@H]2[C@H]3C[C@@H](C)C4=CC(=O)CC[C@@]4(C)[C@@H]3[C@@H](O)C[C@]21C	.	.	.	50	-	.
CC1(C)Cc2c(C#N)c(SCc3ccccc3)nc(N3CCOCC3)c2CO1	-	-	-	-	-	-
Cn1c(SCC(=O)c2ccccc2)nnc1C1COc2ccccc2O1 (configuration not stated)	.	-	-	-	-	-
CCN1/C(=C/c2ccc3cc(OC)ccc3[n+]2CC)Sc2cc(NC(C)=O)ccc21	.	.	.	-	-	.
O=C(/C=C/c1cccs1)c1ccc(NC(=O)c2cccc(Br)c2)cc1	-	-	-	-	-	-
CCN1CCN(C(=O)CN(c2cc(C)ccc2C)S(C)(=O)=O)CC1	.	.	.	-	-	.
CCN(CC)S(=O)(=O)c1ccc(OC)c(NC(=O)CSc2cc(Cl)ccc2Cl)c1	9.2	-	-	-	-	-
Cc1cc(C)nc(SCc2nnc(SCC(=O)Nc3ccc(Cl)cc3)o2)n1	.	.	.	-	-	.
CCOc1ccc(-c2nnn(CC(=O)N3CCCCCC3)n2)cc1	.	.	.	-	-	.
CCOc1ccc(S(=O)(=O)N2CCCCC2)c2ccccc12	9.4	-	-	.	-	-
O=C(/C=C/c1ccccc1)NC(=S)NNC(=O)c1cccnc1	-	-	-	-	-	36
Cc1onc(-c2ccccc2Cl)c1C(=O)OCc1cnc(Cl)s1	-	-	-	-	64	-
O=C(COC(=O)c1cccs1)Nc1nc(-c2ccccc2)cs1	-	-	-	-	-	-
Cc1ccccc1CN(Cc1cncn1C)C1CC(C)(C)NC(C)(C)C1	.	.	.	-	-	.
CCn1c2ccccc2c2cc(/C=N/NC(=O)c3ccccc3C)ccc21	-	-	-	-	-	-
CCC(C)NC(=S)N(Cc1cc2cc(C)ccc2n2nnnc12)C1CCCCC1 (configuration not stated)	.	.	.	-	-	.
COc1ccc(N2CCN(C(=O)c3cc4c(-c5cccc(OC)c5)nn(C)c4s3)CC2)cc1	-	-	-	-	-	35
SMILES	RAM inhibit	PG9 binder	NR1D1 modulator	EP2 antag	EP2 modulator	SKN-1 inh
Cc1nn(-c2ccccc2)c(N)c1C(O)(CC(=O)C(F)(F)F)C(F)(F)F (configuration not stated)	9.0	-	-	-	-	-
Cc1ccc(OCc2nnc(SC(C)C(=O)O)n2C)cc1 (configuration not stated)	.	.	.	-	-	.
Cc1ccc(Nc2nc(N)c([N+](=O)[O-])c(NCc3ccccc3)n2)cc1	.	-	-	-	74	-
O=C(COc1ccccc1-c1ccccc1)N/N=C/c1ccccn1	10.9	-	-	-	-	-
COc1ccccc1C(=O)/C=C/c1ccc(N2CCCCC2)c([N+](=O)[O-])c1	9.7	-	-	-	-	-
Cc1cccc(-n2nc3c(c2NC(=O)C2CC2)CS(=O)(=O)C3)c1C	.	-	-	.	.	35
O=C(C=Cc1ccccc1)CC(c1ccccc1)N1CCOCC1 (configuration not stated)	.	-	-	.	.	83
CCn1c2ccccc2c2cc(NC(=O)COc3ccccc3OC)ccc21	9.6	-	-	-	-	-
COC(=O)c1ccc(C(=O)OC)c(NC(=O)CSCc2ccc(Br)cc2)c1	11.0	-	-	-	-	-
O=C(Cc1ccccc1Cl)N1CCCC(c2nc(-c3cccnc3)n[nH]2)C1 (configuration not stated)	.	.	.	.	-	.
O=C(Nc1ccc2c(c1)OCO2)/C(=C/c1ccco1)NC(=O)c1ccccc1	.	.	.	-	-	.
Cc1cc(=O)cc(C)n1-c1ccccc1N1CCOCC1	-	-	-	-	-	-
COc1cc(NC(=O)c2ccc([N+](=O)[O-])o2)ccc1NC(=O)c1ccco1	.	-	-	.	.	-
Cc1cccc(C)c1NC(=S)N(Cc1ccccc1)Cc1cccs1	9.5	-	-	-	63.0	-
COc1cc2cc(CN(C(=O)c3cccs3)C3CCCC3)c(=O)[nH]c2cc1OC	.	.	.	-	-	.
CC[C@H](Cn1ncc2ccccc2c1=O)NC(=O)c1c(-n2cnnn2)sc2c1CCCC2	.	.	.	.	-	.
COc1ccc(CN(CCN(C)C)c2ncccn2)cc1	.	.	-	-	-	.
CCOC(=O)Cn1c(=NC(=O)CN2C(=O)CCC2=O)sc2cc(S(N)(=O)=O)ccc21	-	-	-	-	-	-
Cc1ccc(Nc2nc(NCc3ccco3)c3ccccc3n2)cc1	-	-	-	42	-	-
O=C(CCc1ccccc1)N1CCC(Cn2nc(-c3ccco3)ccc2=O)CC1	.	.	.	.	-	.
CCCn1c(C)[n+](C)c2cc(Cl)c(Cl)cc21	.	.	.	-	-	.
N/C(=N\OC(=O)c1ccc(Br)o1)c1cccnc1	-	-	-	-	-	42
Cc1ccc(C)c(/C(O)=C2/C(=O)C(=O)N(CCCN3CCOCC3)C2c2ccc(C)o2)c1 (configuration not stated)	.	.	.	-	-	.
CC(=O)N1CCCc2cc(C(O)CN3CCN(c4ccccc4Cl)CC3)ccc21 (configuration not stated)	.	.	.	-	-	.
O=C(O)c1cc([N+](=O)[O-])ccc1C(=O)Nc1ccccc1	-	-	-	-	61.2	-
O=C(COC(=O)c1cc(-c2cccs2)nc2ccccc12)NCc1ccco1	-	-	-	-	-	-
CC(=O)CCc1oc2ccccc2c1-c1ccccc1	.	-	-	-	79	-
Cc1ccc(CNC(=O)c2ccc(S(=O)(=O)N3CCCCC3)cc2)cc1	.	-	-	.	.	-
N#Cc1nc(-c2ccccc2F)oc1N1CCN(C(=O)c2ccco2)CC1	.	-	-	.	.	-
